Screening results from PubChem BioAssay.
IL1B secr inh – blocks inflammasome-driven IL-1 beta release; 360,000 compounds, 4.7% hits; AID 743279; THP-1 LPS/ATP IL-1B secretion, AlphaLISA, 16 h; stronger effect = lower value; activity change, % at 57.5 µM; in the data active = activity change below about -50%; inconclusive = mostly about -30% to -49%
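THP-1 cells pretreated 1 hr with compounds (up to 57.5 uM final), then stimulated with LPS (250 ng/mL final) plus ATP (1.25 mM final); secreted IL-1B measured by AlphaLISA after 16 hr, decreased signal indicating inhibition.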
TDP1 cell CPT – growth inhibition of DT40 Tdp1-/-;hTDP1 cells with camptothecin (screen for TDP1 inhibitors). Potency, µM (titrated, usually from 46.2 µM), usual class: inhibitors. AID 686979. chicken DT40 Tdp1-/-;hTDP1 cells + 20 nM CPT, ATP luminescence, 48 h. 420,000 compounds, 12% hits; note: nearly all actives have a fitted effect of over 55% in size
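Cell growth measured by CellTiter-Glo luminescence after a minimum 48 h, 37 C compound exposure with 20 nM CPT in Tdp1-knockout DT40 cells stably expressing hTDP1, seeded 400/well; qHTS titration format.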
DT40 TDP1 no CPT – qHTS for Inhibitors of human tyrosyl-DNA phosphodiesterase 1 (TDP1): qHTS in cells in absence of CPT; Potency, µM (top dose mostly 46.2 µM), actives largely listed as inhibitors; AID 686978, 2013; DT40 Tdp1-/- hTDP1 cells, no CPT, ATP luminescence, 48 h; 420,000 compounds, 15% hits; note: nearly all actives have a fitted effect of over 55% in size
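No-CPT arm: Tdp1-/-;hTDP1 DT40 cells (400/well) plus compounds, incubated ≥48 hr at 37 °C. Readout CellTiter-Glo luminescence.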
Chronic BCR inh – chronic active BCR signaling inhibition; ABC-DLBCL IkBa-CBG/CBR reporter, luminescence ratio, 4 h; Potency, µM (series often up to 46.1 µM), usual class: inhibitors; 340,000 compounds, 0.05% hits; AID 493014; active = well fitted inhibition curve with a large enough effect in the signal ratio, with a control signal flat, not every such curve was filed as active; inconclusive = small, poorly fitted or top-dose-only effect, or effect the other way, or a change in a side signal; the % refers to the signal ratio
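TMD8 human ABC-DLBCL cells with doxycycline-inducible IκBα–green luciferase fusion and unfused red luciferase, in 0.5% FBS medium; compounds up to 46 uM, 4 h at 37C. Green/red luminescence ratio, filter-overlap corrected, fitted to concentration-response curves.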
MCF10A rerep – DNA re-replication induction in MCF 10a cells. Potency, µM (series often up to 46.1 µM), actives largely listed as activators. 350,000 compounds, 2.9% hits. MCF 10A DNA re-replication, Hoechst nuclear intensity, 48 h. AID 624296; note: nearly all actives have a fitted effect of over 50% in size
SW480 rereplic – induces DNA re-replication in SW480 colon adenocarcinoma cells. 340,000 compounds, 1.8% hits. AID 624297. SW480 DNA re-replication, Hoechst DNA content imaging, 48 h. Potency, µM (titrated, usually from 46.1 µM), usual class: activators; note: nearly all actives have a fitted effect of over 55% in size
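Readout is total intensity of Hoechst-stained nuclei, excited at 405 nm and collected at 500-530 nm. Compound treatment lasted 48 hr at 37 C in 5% CO2 before staining.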
Hits are given with their value; – = inactive; ? = inconclusive; · = no result shown; ! = not active in a repeat; [ ] = another dose, or the depositor's remark. A selection: hits, their analogues and other compounds. The true share with any hit is near 19%. Unless noted, calls come from the whole dose curve; as a rule, active = well fitted curve in the direction sought with a large enough effect; inconclusive = small, poorly fitted or top-dose-only effect, or another doubt; inactive = no such curve, though single readings can be large; an effect the other way counts as inactive or inconclusive.

SMILES	IL1B secr inh	TDP1 cell CPT	DT40 TDP1 no CPT	Chronic BCR inh	MCF10A rerep	SW480 rereplic
CCOc1ccc(NC(=O)CN(C)C(=O)c2cn(-c3ccc(F)cc3)nc2-c2cccc(OC)c2)cc1OCC	–	?	?	–	?	–
COc1ccc(NC(=O)c2cc([N+](=O)[O-])ccc2N2CCCC2)cc1S(N)(=O)=O	–	–	–	–	–	–
CC1CCCCN1C(=O)Cn1c(=O)n(-c2ccc(Cl)cc2)c(=O)c2c3c(sc21)CCC3 (configuration not stated)	·	–	?	·	·	·
CC1=C(C(=O)N2CCCCCC2)CC(CC(=O)NC2CCCC2)C(=O)N1Cc1ccc(C(C)(C)C)cc1 (configuration not stated)	-73	?	?	·	·	·
Cc1cccc(OCC(=O)NCC(=O)N/N=C/c2ccc([N+](=O)[O-])cc2)c1	–	–	?	–	–	–
COc1ccc(Cn2c(O)c(C=Nc3ccc(OC)cc3)c3ccccc3c2=O)cc1	–	–	–	–	–	–
CCC(C)Nc1nc(-c2c[nH]c3ccccc23)cs1 (configuration not stated)	-81.8	–	?	?	?	?
O=C(NCc1cccc(OC(F)(F)F)c1)C1CCC(=O)N(Cc2cccc(F)c2)C1 (configuration not stated)	–	–	–	–	–	–
CC1(C)CCCN(C(=O)c2ccc3c(c2NCCO)C(=O)c2ccccc2C3=O)C1	-64.7	?	?	?	?	–
O=[N+]([O-])c1cc([N+](=O)[O-])c(Oc2ccccc2F)cc1NN1CCCCC1	–	?	–	–	–	–
O=C(C1=C[C@H](c2ccc(Br)cc2)C[C@H](OCCCCO)O1)N1CCN(Cc2ccc3c(c2)OCO3)CC1	?	18.4µM	16.4µM	–	18.4µM	–
Cc1ccc(C2=NC(C)(C)N=C2SCC(=O)Nc2ccc(Cl)cc2)cc1	-106	21µM	?	?	?	–
N#C/C(=C\c1ccncc1)c1ccccn1	-100.0	–	?	?	?	?
CC1C(c2ccccc2)=NNc2nc3c(c(=O)n(C)c(=O)n3C)n21 (configuration not stated)	–	?	12µM	–	–	–
Cc1[nH]c2ccccc2c1C(=O)CSc1ccc(Cl)cc1	–	23.1µM	?	?	?	–
CC(=O)Nc1ccc(/C(C)=N/Nc2nc(N3CCOCC3)nc(N3CCOCC3)n2)cc1	–	?	14.6µM	–	–	–
CCCCNc1c(-c2ccc(SC3CCCCC3)c(OC)c2)nc2ccc(C)cn12	-68.5!	23.1µM	18.4µM	–	10.3µM	?
COc1ccccc1CCC(=O)N1CCN(S(=O)(=O)c2cccc(F)c2)CC1	–	–	–	–	–	–
COc1ccccc1CN(C)C(=O)CN1CCN(CC(=O)Nc2ccccc2Cl)CC1	–	23.1µM	23.1µM	–	–	–
CCOc1cc(C=C(C#N)C#N)ccc1Oc1ccc([N+](=O)[O-])cn1	–	18µM	13µM	?	–	–
O=C(NCCc1nnc2ccc(SCC(=O)N3CCCC3)nn12)c1ccccc1	–	–	–	–	–	–
Cc1ccc(C(=O)N(Cc2cc3cc4c(cc3nc2N2CCOCC2)CCC4)CC2CCCO2)s1 (configuration not stated)	·	–[9.04 µM]	–	·	·	·
COc1ccc(CCNC(=O)COC(=O)C2CC2)cc1OC	–	–	–	–	–	–
COc1cc2c(cc1OC)C(O)C(O)(CO)C(C(=O)O)C2c1cc(OC)c(OC)c(OC)c1 (configuration not stated)	–	–	–	·	–	–
O=C(COc1ccccc1)Nc1cccc(-c2nc3cc4ccccc4cc3[nH]2)c1	-85	15µM	21µM	?	15µM	?
SMILES	IL1B secr inh	TDP1 cell CPT	DT40 TDP1 no CPT	Chronic BCR inh	MCF10A rerep	SW480 rereplic
Cc1ccc(S(=O)(=O)N2CCCCC2CCNC(=O)C(=O)NCc2ccncc2)cc1 (configuration not stated)	–	?	?	?	–	–
Cc1nc2ccc(NC(=O)c3cc([N+](=O)[O-])cc([N+](=O)[O-])c3Cl)cc2s1	?	5.17µM	6.51µM	?	?	–
CCN(CC)CCN(C(=O)c1ccc2c(c1)CCCC2)c1nc2ccc(C)cc2s1	–	?	23µM	–	?	–
Cc1ccc2[nH]c(=O)c(CN(Cc3ccco3)Cc3nnnn3Cc3ccccc3)cc2c1	·	?	16µM	·	·	·
Cc1cc(C)cc(N2C(=O)CC(Sc3nnnn3-c3ccccc3)C2=O)c1 (configuration not stated)	–	2.6µM	5.2µM	?	?	–
Cc1ccc(NC(=O)c2ccc(-n3cncn3)c([N+](=O)[O-])c2)cc1	–	–	–	–	–	–
CCN(CC)C(=S)S	·	24µM	?	·	–	?
CCNC(=O)CC1C(=O)N(c2ccc(C)cc2)C(=O)N1CCc1sccc1C (configuration not stated)	–	–	–	–	?	–
CC(=O)NC(c1ccc(F)c(F)c1)c1nc(-c2cc3ccccc3o2)cs1 (configuration not stated)	–	–	?	·	·	·
Cc1ccc(CNC(=O)Cn2c3ncccc3c(=O)n2-c2ccc(C)cc2)cc1	·	21µM	?	·	·	·
CCOc1ccc(N2CC(C(=O)Nc3ccccc3C(=O)N3CCOCC3)CC2=O)cc1 (configuration not stated)	–	–	–	–	–	–
COc1ccc(NC(=O)CN2CCN(c3ccccn3)CC2)cc1Cl	–	–	–	–	–	–
COc1ccccc1C(=O)Nc1ccc2c(c1)CCCN2C(=O)c1ccccc1	–	16.4µM	13µM	?	–	–
COc1ccc(Br)c(C(=O)Nc2cc3c(cc2N2CCCCC2)n(C)c(=O)c(=O)n3C)c1	·	23µM	8.2µM	·	·	·
CCn1c(C(=O)N2CCCC(C(=O)N3CCN(c4ccccc4)CC3)C2)cc2sccc21 (configuration not stated)	·	?	23µM	·	·	·
CC1(C)C(=O)C=CC(=O)C(C)(C)C(=O)C=CC(=O)C(C)(C)C2=CC=C(O2)C(C)(C)C(=O)C=CC1=O	-97	0.82µM	0.82µM	·	7.3µM	?
CC1=NN(c2cccc(C(=O)O)c2)C(=O)/C1=C\C=C/c1ccccc1	-103	0.58µM	1.3µM	?	?	–
C#CCn1c(S(=O)(=O)Cc2ccc(C)cc2)nc(-c2ccccc2)c1-c1ccccc1	?	?	?	–	–	?
O=c1[nH]nc(-c2ccc(OCc3ccc(Cl)cc3Cl)cc2)o1	–	–	–	–	?	–
CCOC(=O)c1cnc2c(C)cc(C)cc2c1Nc1cccc(C(=O)O)c1	·	13µM	15µM	·	·	·
C[C@H](CO)N1C[C@H](C)[C@@H](CN(C)Cc2ccc(C(F)(F)F)cc2)OCc2cnnn2CCCC1=O	–	25.9µM	?	·	·	·
COCCn1c(SCC(=O)Nc2cc(C)on2)nc2c(c1=O)SCC2	–	–	–	–	–	–
CN(C)c1ccc(/C=C/c2cc(=O)[nH]c3ccccc23)cc1	·	–	–	·	·	·
O=C(NCCCN1CCOCC1)c1ccc(-n2nc(C(F)(F)F)cc2-c2cccs2)cc1	-87	18µM	18µM	?	?	–
